Assay results as given in the supplement of paper PMC8728848.
Shown is part of a subset that was picked to be rich in the strongest signals.

Experiments:
Assay in all cases: glycan array binding signal (z-score within array); higher = stronger binding
Conditions in all cases: glycan notation: IUPAC condensed, linker removed
Fuc(a1-2)Gal(b1-4)GlcNAc = target: Fuc(a1-2)Gal(b1-4)GlcNAc
In short: (§1)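 Glycan array data were curated from 3228 arrays in the Consortium for Functional Glycomics database and kept only where the protein sequence was available. Glycan names were converted to IUPAC-condensed notation, and columns mapping to the same glycan were averaged. The binding signal is a within-array Z-score, averaged across arrays of the same protein sequence at different concentrations or buffers and across linkers. Negative Z-scores can be read as non-binding.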

[1] = target: Fuc(a1-3)[Gal3S(b1-4)]GlcNAc
In short: as §1

[2] = target: Fuc(a1-3)[Neu5Ac(a2-3)]Gal(b1-4)GlcNAc(b1-3)GalNAc
In short: as §1

Gal(a1-6)Glc = target: Gal(a1-6)Glc
In short: as §1

Gal(b1-4)Glc = target: Gal(b1-4)Glc
In short: as §1

[3] = target: Gal(b1-4)GlcNAc(b1-2)Man(a1-6)Man(b1-4)GlcNAc(b1-4)GlcNAc
In short: as §1

[4] = target: Gal3S(b1-3)[Fuc(a1-4)]GlcNAc
In short: as §1

Gal3S(b1-4)Glc = target: Gal3S(b1-4)Glc
In short: as §1

Gal6S(b1-4)GlcNAc6S = target: Gal6S(b1-4)GlcNAc6S
In short: as §1

[5] = target: GalNAc(b1-4)GlcNAc(b1-2)Man(a1-3)[GalNAc(b1-4)GlcNAc(b1-2)Man(a1-6)]Man(b1-4)GlcNAc(b1-4)GlcNAc
In short: as §1

[6] = target: GlcNAc(a1-4)Gal(b1-4)GlcNAc(b1-3)Gal(b1-4)Glc
In short: as §1

[7] = target: GlcNAc(a1-4)Gal(b1-4)GlcNAc(b1-3)Gal(b1-4)[Fuc(a1-3)]GlcNAc(b1-3)Gal(b1-4)[Fuc(a1-3)]GlcNAc
In short: as §1

GlcNAc(b1-4)GlcNAc = target: GlcNAc(b1-4)GlcNAc
In short: as §1

[8] = target: GlcNAc(b1-4)GlcNAc(b1-4)GlcNAc(b1-4)GlcNAc(b1-4)GlcNAc
In short: as §1

Kdn(a2-6)Gal(b1-4)GlcNAc = target: Kdn(a2-6)Gal(b1-4)GlcNAc
In short: as §1

[9] = target: Man(a1-2)Man(a1-3)[Man(a1-6)]Man(a1-6)[Man(a1-2)Man(a1-3)]Man(b1-4)GlcNAc(b1-4)GlcNAc
In short: as §1

[10] = target: Neu5Ac(a2-3)Gal(b1-3)GlcNAc6S
In short: as §1

[11] = target: Neu5Ac(a2-3)Gal(b1-3)[Neu5Ac(a2-6)]GalNAc
In short: as §1

Neu5Ac(a2-3)Gal(b1-4)Glc = target: Neu5Ac(a2-3)Gal(b1-4)Glc
In short: as §1

[12] = target: Neu5Ac(a2-3)Gal(b1-4)GlcNAc6S
In short: as §1

[13] = target: Neu5Ac(a2-3)Gal(b1-4)[Fuc(a1-3)]GlcNAc(b1-3)Gal(b1-4)GlcNAc
In short: as §1

[14] = target: Fuc(a1-2)Gal(b1-4)GlcNAc(b1-3)Gal(b1-4)GlcNAc(b1-3)Gal(b1-4)GlcNAc
In short: as §1

[15] = target: Fuc(a1-2)Gal(b1-4)GlcNAc6S
In short: as §1

Fuc(a1-2)[Gal(a1-3)]Gal = target: Fuc(a1-2)[Gal(a1-3)]Gal
In short: as §1

[16] = target: Gal(a1-3)Gal(b1-4)[Fuc(a1-3)]GlcNAc
In short: as §1

Gal(b1-2)Gal = target: Gal(b1-2)Gal
In short: as §1

[17] = target: Gal(b1-3)[Fuc(a1-4)]GlcNAc(b1-3)Gal(b1-4)GlcNAc
In short: as §1

[18] = target: Gal(b1-3)[Fuc(a1-4)]GlcNAc(b1-3)Gal(b1-4)[Fuc(a1-3)]GlcNAc
In short: as §1

Gal3S(b1-4)Glc6S = target: Gal3S(b1-4)Glc6S
In short: as §1

Gal3S6S(b1-4)GlcNAc6S = target: Gal3S6S(b1-4)GlcNAc6S
In short: as §1

[19] = target: GlcNAc(b1-4)Gal(b1-4)GlcNAc
In short: as §1

[20] = target: Man(a1-2)Man(a1-3)[Man(a1-2)Man(a1-6)]Man
In short: as §1

[21] = target: Man(a1-2)Man(a1-3)[Man(a1-2)Man(a1-6)]Man(a1-6)[Man(a1-2)Man(a1-2)Man(a1-3)]Man
In short: as §1

[22] = target: Neu5Ac(a2-3)Gal(b1-4)[Fuc(a1-3)]GlcNAc(b1-3)Gal
In short: as §1

[23] = target: Neu5Ac(a2-3)Gal(b1-4)[Fuc(a1-3)]GlcNAc(b1-6)[Gal(b1-3)]GalNAc
In short: as §1

[24] = target: Neu5Ac(a2-6)Gal(b1-4)GlcNAc(b1-2)Man(a1-3)[GlcNAc(b1-2)Man(b1-4)GlcNAc(b1-2)Man(a1-6)]Man(b1-4)GlcNAc(b1-4)GlcNAc
In short: as §1

[25] = target: Neu5Ac(a2-8)Neu5Ac(a2-8)Neu5Ac(a2-3)Gal(b1-4)Glc
In short: as §1

Binder	glycan array binding signal (z-score) (Fuc(a1-2)Gal(b1-4)GlcNAc)	glycan array binding signal (z-score) [1]	glycan array binding signal (z-score) [2]	glycan array binding signal (z-score) (Gal(a1-6)Glc)	glycan array binding signal (z-score) (Gal(b1-4)Glc)	glycan array binding signal (z-score) [3]	glycan array binding signal (z-score) [4]	glycan array binding signal (z-score) (Gal3S(b1-4)Glc)	glycan array binding signal (z-score) (Gal6S(b1-4)GlcNAc6S)	glycan array binding signal (z-score) [5]	glycan array binding signal (z-score) [6]	glycan array binding signal (z-score) [7]	glycan array binding signal (z-score) (GlcNAc(b1-4)GlcNAc)	glycan array binding signal (z-score) [8]	glycan array binding signal (z-score) (Kdn(a2-6)Gal(b1-4)GlcNAc)	glycan array binding signal (z-score) [9]	glycan array binding signal (z-score) [10]	glycan array binding signal (z-score) [11]	glycan array binding signal (z-score) (Neu5Ac(a2-3)Gal(b1-4)Glc)	glycan array binding signal (z-score) [12]	glycan array binding signal (z-score) [13]	glycan array binding signal (z-score) [14]	glycan array binding signal (z-score) [15]	glycan array binding signal (z-score) (Fuc(a1-2)[Gal(a1-3)]Gal)	glycan array binding signal (z-score) [16]	glycan array binding signal (z-score) (Gal(b1-2)Gal)	glycan array binding signal (z-score) [17]	glycan array binding signal (z-score) [18]	glycan array binding signal (z-score) (Gal3S(b1-4)Glc6S)	glycan array binding signal (z-score) (Gal3S6S(b1-4)GlcNAc6S)	glycan array binding signal (z-score) [19]	glycan array binding signal (z-score) [20]	glycan array binding signal (z-score) [21]	glycan array binding signal (z-score) [22]	glycan array binding signal (z-score) [23]	glycan array binding signal (z-score) [24]	glycan array binding signal (z-score) [25]
Spy 2007 (Streptococcus pyogenes), Q99XV3 (protein) MKKGFFLMAMVVSLVMIAGCDKSANPKQPTQGMSVVTSFYPMYAMTKEVSGDLNDVRMIQSGAGIHSFEPSVNDVAAIYDADLFVYHSHTLEAWARDLDPNLKKSKVDVFEASKPLTLDRVKGLEDMEVTQGIDPATLYDPHTWTDPVLAGEEAVNIAKELGRLDPKHKDSYTKNAKAFKKEAEQLTEEYTQKFKKVRSKTFVTQHTAFSYLAKRFGLKQLGISGISPEQEPSPRQLKEIQDFVKEYNVKTIFAEDNVNPKIAHAIAKSTGAKVKTLSPLEAAPSGNKTYLENLRANLEVLYQQLK	0.299	0.277	5.41	-0.074	-0.461	-0.392	3.35	-0.543	5.95	3.5	0.12	3.22	-0.446	4.65	-0.715	-0.649	-0.663	1.08	0.127	1.47	0.479																
Chaperone 60.2 (Mycobacterium tuberculosum), P9WPE7 (protein) MAKTIAYDEEARRGLERGLNALADAVKVTLGPKGRNVVLEKKWGAPTITNDGVSIAKEIELEDPYEKIGAELVKEVAKKTDDVAGDGTTTATVLAQALVREGLRNVAAGANPLGLKRGIEKAVEKVTETLLKGAKEVETKEQIAATAAISAGDQSIGDLIAEAMDKVGNEGVITVEESNTFGLQLELTEGMRFDKGYISGYFVTDPERQEAVLEDPYILLVSSKVSTVKDLLPLLEKVIGAGKPLLIIAEDVEGEALSTLVVNKIRGTFKSVAVKAPGFGDRRKAMLQDMAILTGGQVISEEVGLTLENADLSLLGKARKVVVTKDETTIVEGAGDTDAIAGRVAQIRQEIENSDSDYDREKLQERLAKLAGGVAVIKAGAATEVELKERKHRIEDAVRNAKAAVEEGIVAGGGVTLLQAAPTLDELKLEGDEATGANIVKVALEAPLKQIAFNSGLEPGVVAEKVRNLPAGHGLNAQTGVYEDLLAAGVADPVKVTRSALQNAASIAGLFLTTEAVVADKPEKEKASVPGGGDMGGMDF	1.32																					-0.159	4.33	-0.04	-0.652	-0.591	3.11	-0.254	4.1	3.22	-0.93	1.47	-1.16	-0.716	-0.295	3.89	-0.208
